Here are results for 30 compounds from ChEMBL document CHEMBL1157539, “Thousands of chemical starting points for antimalarial lead identification” (Nature, 2010).

Common to all, as to assay type: functional
Experiment [1] relates to Plasmodium falciparum. Put plainly: GSK_TCMDC: Inhibition of Plasmodium falciparum 3D7 in whole red blood cells, using parasite LDH activity as an index of growth. Test compounds present at 2uM.
For experiment [2], the system named is Plasmodium falciparum. Put plainly: GSK_TCMDC: Inhibition of Plasmodium falciparum Dd2 in whole red blood cells, using parasite LDH activity as an index of growth. Test compounds present at 2uM.
Experiment [3] relates to HepG2. Briefly: GSK_TCMDC: Percent inhibition of human HepG2 cell line. Test compounds present at 10uM.

The structures appear in SMILES notation.

Take `COc1ccc(C(=O)NCc2ccc(N)nc2C)cc1Nc1ncc(-c2cccc(N(C)C)c2)cn1`: the values for the Inhibition in experiment [1], in experiment [2] and in experiment [3] were 89%, 68% and 9%, respectively.
In the same order, the values of `O=C(NNC(=O)c1ccc(CCN2CCC(c3nc(COCC(F)(F)F)c(-c4ccc(F)cc4)o3)CC2)cc1)Nc1ccc(Oc2ccccc2)cc1` are 100%, 89% and 38%.
In the same order, the values of `COc1ccc(-c2cc(-c3ccc(S(C)(=O)=O)cc3)cnc2N)cn1` are 94%, 99% and 5%.
In the same order, the values of `O=C(Nc1ccc(-c2nc3ccc(NC(=O)c4ccc(Br)cc4)cc3[nH]2)cc1)c1ccc(Br)cc1` are 98%, 4% and 40%.
`CCc1c(CCNC/C=C/C=C/CNCCc2ccc(OC)c(OC)c2CC)ccc(OC)c1OC.Cl`: the figures for the Inhibition in experiment [1], in experiment [2] and in experiment [3] were 100%, 99% and 75%, respectively.
For `O=C(Nc1cccc(C(F)(F)F)c1)NC1CCN(c2ccnc3cc(Cl)ccc23)C1.O=C(O)C(F)(F)F` (stereo not given), in that order: 100%, 89% and 18%.
For `Cc1nc(N)nc(N)c1OCCCOc1ccccc1Br.Cl`, in that order: 94%, 96% and 57%.
For `COc1ccc2c(c1)Nc1ccc(Cl)cc1C2N.O=S(=O)(O)O` (stereo not given), in that order: 100%, 99% and 16%.
Consider `COc1ccc2nccc([C@@H](O)CN3CCC(NC(=O)c4[nH]c5ccccc5c4-c4ccccc4)CC3)c2c1`, for which the Inhibition (commonly the drop in the measured response relative to a control, in per cent) is recorded as 96% in experiment [1], 68% in experiment [2] and 18% in experiment [3].
Take `CCN(CC)C(C)(C)CN(Cc1ccc(-c2ccc(C(F)(F)F)cc2)cc1)C(=O)Cn1c(CCc2cccc(F)c2F)nc(=O)c2ccccc21.O=C(O)C(O)C(O)C(=O)O`: the Inhibition is recorded as 91% in experiment [1], 79% in experiment [2] and 53% in experiment [3].
For `COc1ccc(OC(C)CNC(=O)c2cc([N+](=O)[O-])ccc2-c2ccc(OC)cc2)cc1` (stereo not given), in that order: 92%, 44% and 18%.
In the same order, the values of `O=C(NC1CCC(N2CCC(c3ccccc3C(F)(F)F)CC2)CC1)c1cc2ccccc2[nH]1` (stereo not given) are 100%, 98% and 80%.
In the same order, the values of `O=C(NCCCCCN1CCC(c2c[nH]c3ccccc23)CC1)Nc1cccc(Cl)c1` are 86%, 0% and 36%.
With `O=C(NCc1ccccc1)C1Cc2c([nH]c3ccc(Br)cc23)C2(CCN(Cc3ccccc3)CC2)N1` (stereo not given), the Inhibition in experiment [1] came to 98%; in experiment [2] it was 70%; in experiment [3] it was 15%.
With `CC(CN(C)C)C(=O)Nc1cccc(-c2ccc(-c3nc4cc(F)ccc4[nH]3)s2)c1` (stereo not given), the figures for the Inhibition in experiment [1], in experiment [2] and in experiment [3] were 100%, 99% and 3%, respectively.
For `COc1ccc(Cc2nc(/N=C(\N)Nc3ccccc3)ccc2OC)cc1`, in that order: 93%, 68% and 40%.
In the same order, the values of `CN1CCCN(Cc2ccc(-c3ccc(NC(=O)c4ccc(C#N)cc4)cc3)cc2)CC1.O=C(O)C(F)(F)F` are 91%, 28% and 30%.
Regarding `CCCCCCCCc1c(C)nc(C)c(I)c1O`, the Inhibition in experiment [1] was determined as 91%; in experiment [2] it was 77%; in experiment [3], 5%.
For the compound `CCN(CC)CCN(Cc1ccc(-c2ccc(C(F)(F)F)cc2)cc1)C(=O)Cn1c(CCc2cccc(F)c2F)cc(=O)c2c1CCCC2.O=C(O)C(O)C(O)C(=O)O`, the Inhibition in experiment [1] worked out at 100%; in experiment [2], 95%; in experiment [3] it was 93%.
For `Cc1cc(Br)cnc1CCCCNC1=NC(=O)CN1C`, in that order: 95%, 26% and 63%.
For `CN(C(=O)c1ccc(Br)cc1)c1ccccc1[N+](=O)[O-]`, in that order: 96%, 0% and 3%.
For `O=C(NC1CCCCC1)N(Cc1ccc(-c2cccc(CNC3CCCC3)c2)cc1)C1CCN(Cc2ccccc2)CC1.O=C(O)C(F)(F)F`, in that order: 95%, 59% and 52%.
For `CC1CCCN(Cc2cc(Cl)cc(Cl)c2O)C1` (stereo not given), the results for the Inhibition in experiment [1], in experiment [2] and in experiment [3] were 89%, 77% and 22%, respectively.
Consider `COc1ccc2ncc(Cl)c(CCN3CCC(NCc4ccc5c(n4)NC(=O)CS5)CC3)c2c1.Cl`, for which the figures for the Inhibition in experiment [1], in experiment [2] and in experiment [3] were 100%, 34% and 26%, respectively.
Consider `Cc1c(C(=O)C2CC2CN2CCC(N3CCCCC3)CC2)sc2ccccc12` (stereo not given), for which the Inhibition in experiment [1] is 94%; in experiment [2], 19%; in experiment [3], 35%.
For `CCOc1cc(C(=O)N[C@@H](Cc2ccccc2)[C@H](O)CNC(C)(C)c2cccc(OC)c2)cc(N2CCCS2(=O)=O)c1`, in that order: 99%, 99% and 0%.
As to `COc1cccc2cc(C(=O)N[C@@H](CC(C)C)C(=O)N[C@H](C=NNC(=O)OC(C)(C)C)Cc3ccccc3)oc12`, the values for the Inhibition in experiment [1], in experiment [2] and in experiment [3] were 99%, 88% and 11%, respectively.
As for `Clc1cc(Nc2ncnc3sc(C#Cc4ncc[nH]4)cc23)ccc1OCc1ccccn1`, the Inhibition is 100% in experiment [1], 6% in experiment [2] and 10% in experiment [3].
For `COc1ccc(-c2ccc(NC(=O)c3ccc(C#N)cc3)cc2)cc1CN1CCN(C)CC1.O=C(O)C(F)(F)F`, in that order: 93%, 49% and 21%.
Take `COc1ccc(-c2cccc(NC(=O)c3cccc(Cl)c3)c2)cc1CNC(C)C.O=C(O)C(F)(F)F`: the results for the Inhibition in experiment [1], in experiment [2] and in experiment [3] were 100%, 8% and 15%, respectively.
